Here are results for 40 sequences from the supplement of paper PMC6555819.

For the assay, the system named is VDR:RXRa (NR concentration 270 nM, RXRa partner concentration 90 nM). The experiment in a line: PBM binding z-score (relative to random genomic background probes); higher = stronger binding; sequences stand for … in GC…GCGATTGACAGCGTAGAATGAAGG
On the procedure:
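Protein-binding microarray (Agilent 4x180K custom design, double-stranded 60-nt probes: 5' GC cap, 34-nt variable region, 24-nt constant primer region; full probe sequence given). Purified or IVT nuclear receptor:RXRα heterodimers (3:1 NR:RXRα, mostly 270:90 nM) or homodimers were incubated for 1 h in PBS with 2% milk and no ligand, then detected with Alexa488 antibodies. Fluorescence from o1-orientation probes (~5 replicates averaged) was converted to z-scores against 500 random hg19 background probes. Variable regions are seed direct-repeat (DR0–DR5) sites, all their single-nucleotide variants and half-site ablations.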
With CGAACTAGGCCAAAGGACAGTGAAAGGCGACGTA, the PBM binding z-score is -0.722.
In turn, CGAACTAGGTCAATGGACAGTGAAAGGCGACGTA returned a PBM binding z-score of 0.802.
AGTCAAAGTTCAGGACGAGGTAAAGTAAAGCACG: the PBM binding z-score was determined as 3.01.
Take GGAACGAGCGCAAAGTTGATAGCATCTGTCGACG: the PBM binding z-score is -0.765.
Regarding CGAACTAGGTCACCAGGATAGTGAAGAGGTTGGA, the PBM binding z-score worked out at 1.93.
CTCGAAAGGTCGTGCTCAGGTGAGTACACCAAAC gave a PBM binding z-score of 3.6.
Sequence CGAACTAGGTCACCAGGTCAGTGAAGAGGTTGGA showed a PBM binding z-score of 3.92.
In turn, GATACAGGGTCATCTAGAGGCCAGAGTATGGAAA showed a PBM binding z-score of 5.14.
The result for CCTACGGGGCCAAGGTCATTGATCAGTCAAAGCA reads 3.52; that for CCGCGTAGGTTACGAGGGGGCATTCAGTGCGAAT, 5.31; that for CCTTACGGGTCAGGAGGTTATAGCACGACGAGCG, 3.14.
In the case of CTATCTAGGTTAAGGGGGTCATTCAGTTTGAAAG, the PBM binding z-score stood at 7.51.
In turn, CGTCGGAGGACAACAGGAGGTCAGAGCTGCCAGA registered a PBM binding z-score of 2.05.
Regarding GATACAGGGTCAAGGCCAGAGTACGCGTATTGAT, the PBM binding z-score is 4.28.
On to ACTAGGAGGACAAAGGTCAGAGCTACGCCAGTGA, for which the PBM binding z-score was 3.45.
CCTACTGGGCCATACAGAGGTCATTGATCATATG came in with a PBM binding z-score of 4.09.
With CCTAGTTGGTCAGGAGGTCACATACCGGATATGA the figure was 3.57; with TCTAGCTGGTCACGGAGGTCACACACGACGGGTA, 6.05; with CGCACTAGGTCAAAGGACAGTGAAAGGCGACGTA, 1.35.
Regarding CGTCAAAGTTCAAGGTTACGTAACAGAAAGCAGC, the PBM binding z-score turned out to be 4.31.
On to CTATGTAGGTTAATGGGGTCATTCAGTTTGAAAG, for which the PBM binding z-score is 7.83.
The result for CTAACTAGGTCAAGGTCAAAGTCGGTTTGTGCCA reads 5.07; that for AGAATGAGGTTACCAGAGATCAGGGAAACGCTTG, 1.72.
In turn, TCATATAGGTAATAGGTGAAAGTCGGTGTGGTAA showed a PBM binding z-score of 0.883.
The result for CCTTACGGTTCACTGACAGGTTATAGCATTTGGA reads 2.6.
In the case of CCTACTGGGCCATCAGGTGATTGATATCAACGTT, the PBM binding z-score was -0.317.
CCTAGTTGGTCAGGAAGTCACACACCGGATATGA came in with a PBM binding z-score of 0.604.
On to GATACACGGTCAAGGCCAGAGTACGCGTATTGAT, for which the PBM binding z-score is -0.0304.
Sequence TCGAGTAGGTTACGGGGGCATTCGGGGATGAAGA returned a PBM binding z-score of 4.16.
CCTGCTAGGTCATGGTCAGGTAATCTACAGTATG showed a PBM binding z-score of 1.76.
CCTAGTTGGTCAAGGTCACGCACGCTATAGGTAC showed a PBM binding z-score of 4.45.
For the sequence CTAACTAGGTCACGAAAGGTCAAAGTCGAATGAC, the PBM binding z-score is 6.76.
In turn, ACTTACGGGTCAACGGGGTTATAGCACGCGTATA gave a PBM binding z-score of 7.87.
As to GATACAGGGTCAAGGCCAGAATACGCGTATTGAT, the PBM binding z-score was found to be 4.05.
CGTCCAAGGTCAACGCTAGGTCAGTGAAAGCATT came in with a PBM binding z-score of 5.09.
With TGGCCTAGGTCATGGGCCAGTATACCACGCGAAC the figure was 1.62; with CGAACTAGGTCACCTGGACAGTGAAGAGGTTGGA, 2.34; with CAGAGTAGGTTACGAGGGGGCATTCAGTGCGAAT, 5.33.
With TCGAGTATGTTACGGGGGCATTCAGGGATGAAGA the figure was 3.48; with CGAACTAGGTCACCAGGACAGCGAAGAGGTTGGA, 1.88.
